High-throughput results (PubChem BioAssay)
Not all results are given here.
LmPK act: boosts Leishmania mexicana pyruvate kinase activity; activity change, negative = inhibition, % at 57.5 µM; purified LmPK, Kinase-Glo ATP luminescence, 1 h; 290,000 tested, under 10 active; Q27686; calls by dose curve
Target sequence (Q27686 whole entry, looked up): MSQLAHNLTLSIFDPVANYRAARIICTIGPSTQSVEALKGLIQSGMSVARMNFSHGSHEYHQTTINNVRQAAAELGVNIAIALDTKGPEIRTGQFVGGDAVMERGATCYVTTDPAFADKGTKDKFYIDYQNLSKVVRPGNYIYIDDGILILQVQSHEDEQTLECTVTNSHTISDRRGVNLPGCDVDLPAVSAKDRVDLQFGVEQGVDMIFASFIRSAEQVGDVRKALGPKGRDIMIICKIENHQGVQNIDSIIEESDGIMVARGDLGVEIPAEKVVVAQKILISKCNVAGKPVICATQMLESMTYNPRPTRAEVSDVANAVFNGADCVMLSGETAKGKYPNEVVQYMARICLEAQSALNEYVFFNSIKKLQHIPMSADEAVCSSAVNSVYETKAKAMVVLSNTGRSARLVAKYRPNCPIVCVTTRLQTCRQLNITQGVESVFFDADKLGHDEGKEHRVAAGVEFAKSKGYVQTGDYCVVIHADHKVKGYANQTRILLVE
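Coupled luminescent assay: ATP produced by LmPK (0.1 nM) from ADP (0.1 mM, ~10-fold below Km) and PEP (0.5 mM, at Km) after 1 h RT, detected with Kinase-Glo. Data scaled between no-enzyme and uninhibited controls.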
Numbers without * were called inactive.

SMILES	LmPK act
O=C(Nc1ccc(N2CCOCC2)cc1)c1ccc([N+](=O)[O-])o1	-35
O=[N+]([O-])c1ccc(OCc2n[nH]c(=S)n2-c2ccccc2)cc1	-30
O=C(COc1ccc2c(c1)OCO2)Nc1nccs1	-85
CSCc1ccc(C(=O)Nc2ccc(C(N)=O)cc2)cc1	-33
Cc1ccsc1C(=O)Nc1nc2ccccc2[nH]1	-86
O=C1N=c2ccc([N+](=O)[O-])cc2=C1c1sc(=O)[nH]c1O	-32
CC1C(=O)NN=C1C(=O)N/N=C/c1cccs1 (configuration not stated)	-49
Nc1ncccc1OCc1ccc(Cl)c(Cl)c1	-35
CCOC(=O)Cc1ccc2sc(-c3ccccc3)nc2c1	-77
Cc1ccccc1OCC(=O)Nc1ccccc1-c1ccccc1	-39
C=CCN1C(=O)/C(=c2\sc3nc(=O)c(Cc4ccc(OC)c(OC)c4)nn3c2=O)c2ccccc21	-44
CCOC(=O)C1=C(C)C/C(=N\NC(=O)c2ccccc2O)CC1	-58
CCCNC(=O)Cn1sc2nc(C)cc(C)c2c1=O	-35
CC(C)Cn1c(-c2ccc(Br)cc2)c[nH]c1=S	-43
CN(C)c1ccc(/C=N/N2CCN(c3ccccn3)CC2)cc1	-45
N#Cc1c(Cl)c(Cl)c2nnc(-c3ccc(Br)cc3)n2c1Cl	-48
S=c1[nH]nc(-c2cc3ccccc3o2)n1Cc1ccccc1	-61
C=CCOc1ccc(C=Nc2ccc(Cl)cc2)c(O)c1	-33
O=c1c(Cl)c(N2CCOCC2)cnn1-c1nc2ccccc2[nH]1	-35
S=c1[nH]nc(C23CC4CC(CC(C4)C2)C3)n1Cc1ccco1	-34
Cn1nc(C(=O)Nc2ccc3c(c2)OCCO3)cc1C(=O)O	-45
N#CCSc1ccc(-c2nc3ccccc3[nH]2)cn1	-69
O=C(N=Nc1c(O)[nH]c2ccccc12)c1ccco1	-72
O=[N+]([O-])c1ccc(Sc2cccc[n+]2[O-])c2nonc12	-39
COC(=O)c1sccc1NC(=O)Nc1ccc(OC)cc1	-52
SMILES	LmPK act
Cc1ccccc1-n1c([C@@H]2C[C@H]2c2ccccc2)n[nH]c1=S	-68
O=C(NCC1CCCO1)c1csc(Nc2cccc3ccccc23)n1 (configuration not stated)	-121
OCc1c[nH]c(=S)n1CCOc1cccc(C(F)(F)F)c1	-35
CCCc1ccc(C(=O)/C=C/N(C)C)cc1	-34
O=C(COC(=O)c1cccnc1Cl)c1ccc(OC(F)F)cc1	-66
Cc1cc2nc(CS)[nH]c2cc1C	-41
COc1ccc(C2CC(C)(c3ccc(OC)cc3OC)Nc3ccccc3N2)c(OC)c1 (configuration not stated)	-37
CC(C)Cn1c(-c2csc3c2CCCC3)n[nH]c1=S	-102
CCc1ccc(NC(=O)Nc2ccsc2C(=O)OC)cc1	-31
O=[N+]([O-])c1cc2oc3c(c2c(C=NCc2ccncc2)c1O)CCCC3	-83
CCOc1ccc(NC(=O)Nc2cccnc2)cc1	-85
CC(=O)N/C(=C\c1ccccc1)C(=O)OCc1cc(C)ccc1C	1
N#C/C(=C\c1cccs1)C(=O)Nc1ccccn1	-34
O=C1C=CC(=O)N1c1cccc(-c2ccccc2)c1	-41
O=CN/C=C/c1cc(O)ccc1O	-81
COc1cc(-c2n[nH]c(=S)n2-c2ccc(Br)cc2)cc(OC)c1OC	-79
CC1(C)CCN2CCC(C)(C)c3c(O)ccc1c32	-57
COc1ccc(/C=N/NC(=O)c2ccc[nH]2)cc1	-35
C/C(=N\O)c1sc(-c2ccccc2)nc1C	-59
Cc1nc(NC(=O)c2cccs2)ccc1Br	-42
c1ccc(-c2cn3c(n2)-c2ccccc2C3)cc1	-93
N/C(=N\OC(=O)c1ccc(Cl)cc1)c1nonc1N	-100
CC(C)C(c1nnnn1Cc1ccc(F)cc1)N1CCN(c2ccc(O)cc2)CC1 (configuration not stated)	-42
Cc1cc2ncc(C(=O)Nc3ccsc3C(=O)O)c(C)n2n1	-73
Oc1ccc(CCc2n[nH]c(=S)n2-c2ccc(F)cc2)cc1	-95
SMILES	LmPK act
CCCC(=O)Nc1ccc(C2C(=O)c3ccccc3C2=O)cc1	-48
CCCCn1c(-c2sccc2C)n[nH]c1=S	-67
CSc1nc(=S)c2[nH]c(=S)[nH]c2[nH]1	-31
CCn1c(-c2csc3c2CCC(C)C3)n[nH]c1=S (configuration not stated)	-57
Cc1ccc(C(=O)Nc2ccc(C(=O)N3CCCCC3)cc2)o1	-42
Cn1cc(Cl)c(-c2n[nH]c(=S)n2C2CCCCC2)n1	-69
O=c1[nH]c(SCc2n[nH]c(=S)n2-c2ccccc2)nc2sc3c(c12)CCC3	-46
N#C/C(=C\c1cccs1)C(=O)Nc1nccs1	-31
Cc1ccccc1C(=O)N/N=C1\SCC(=O)N1Cc1ccco1	-45
S=c1[nH]nc(-c2cccc3ccccc23)n1-c1cccnc1	-72
COc1ccc(C(=O)NN/C(=N/S(=O)(=O)c2ccc(C)cc2)c2ccccc2)cc1	-35
COc1cc(/C=C2/C(=O)c3cccc([N+](=O)[O-])c3C2=O)c(Br)cc1O	-93
Cc1ccc(NCc2n[nH]c(=S)n2-c2ccccc2)c(C)c1	-38
CC(C)CCC(CC(C)O)c1n[nH]c(=S)n1-c1ccccc1 (configuration not stated)	-65
[O-][n+]1onc2c1CCC(=N/O)/C2=N\Nc1ccccc1	-31
CCc1ccc(C(=O)COC(=O)c2n[nH]c3ccccc23)cc1	-45
